For seven molecules, residual activity results are on record in ChEMBL document CHEMBL2218924, “A broad activity screen in support of a chemogenomic map for kinase signalling research and drug discovery” (Biochem J, 2013).

Test [1] deals with ALK tyrosine kinase receptor (Homo sapiens) (UniProt Q9UM73). The conditions noted are these: at 10 µM.
The target of test [2] is T1, Activin receptor type-1B (Homo sapiens) (UniProt P36896).
T1 sequence (whole entry): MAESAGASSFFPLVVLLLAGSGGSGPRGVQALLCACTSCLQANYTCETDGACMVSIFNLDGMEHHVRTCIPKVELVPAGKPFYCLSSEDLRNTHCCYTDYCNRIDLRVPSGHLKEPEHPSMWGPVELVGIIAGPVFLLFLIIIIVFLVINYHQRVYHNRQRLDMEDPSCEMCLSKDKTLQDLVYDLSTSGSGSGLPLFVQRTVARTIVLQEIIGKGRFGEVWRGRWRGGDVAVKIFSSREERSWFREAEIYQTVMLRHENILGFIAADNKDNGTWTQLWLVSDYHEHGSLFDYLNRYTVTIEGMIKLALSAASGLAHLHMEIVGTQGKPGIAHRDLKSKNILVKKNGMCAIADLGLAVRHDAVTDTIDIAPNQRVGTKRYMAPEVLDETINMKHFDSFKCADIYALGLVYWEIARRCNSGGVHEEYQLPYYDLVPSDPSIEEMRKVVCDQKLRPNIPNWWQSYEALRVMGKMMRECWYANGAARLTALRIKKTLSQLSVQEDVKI
The conditions noted are these: at 1 µM.

The target in test [3] is T1, Activin receptor type-1B (Homo sapiens). The conditions noted are these: at 10 µM.
Test [4] concerns the target T2, AMP-activated protein kinase (AMPK) alpha-1/beta-1/gamma-1 (Homo sapiens) (UniProt P54619+Q9Y478+Q13131). The conditions noted are these: at 1 µM.
The target of test [5] is T2, AMP-activated protein kinase (AMPK) alpha-1/beta-1/gamma-1 (Homo sapiens). The conditions noted are these: at 10 µM.
Test [6] has as its target T3, AMP-activated protein kinase, AMPK (Homo sapiens) (UniProt P54646+O43741+P54619+Q9UGJ0+Q9Y478+Q13131+Q9UGI9). The conditions noted are these: at 1 µM.
For test [7], the target named is T3, AMP-activated protein kinase, AMPK (Homo sapiens). The conditions noted are these: at 10 µM.
For test [8], the target named is T4, NUAK family SNF1-like kinase 1 (Homo sapiens) (UniProt O60285).
T4 sequence (whole entry): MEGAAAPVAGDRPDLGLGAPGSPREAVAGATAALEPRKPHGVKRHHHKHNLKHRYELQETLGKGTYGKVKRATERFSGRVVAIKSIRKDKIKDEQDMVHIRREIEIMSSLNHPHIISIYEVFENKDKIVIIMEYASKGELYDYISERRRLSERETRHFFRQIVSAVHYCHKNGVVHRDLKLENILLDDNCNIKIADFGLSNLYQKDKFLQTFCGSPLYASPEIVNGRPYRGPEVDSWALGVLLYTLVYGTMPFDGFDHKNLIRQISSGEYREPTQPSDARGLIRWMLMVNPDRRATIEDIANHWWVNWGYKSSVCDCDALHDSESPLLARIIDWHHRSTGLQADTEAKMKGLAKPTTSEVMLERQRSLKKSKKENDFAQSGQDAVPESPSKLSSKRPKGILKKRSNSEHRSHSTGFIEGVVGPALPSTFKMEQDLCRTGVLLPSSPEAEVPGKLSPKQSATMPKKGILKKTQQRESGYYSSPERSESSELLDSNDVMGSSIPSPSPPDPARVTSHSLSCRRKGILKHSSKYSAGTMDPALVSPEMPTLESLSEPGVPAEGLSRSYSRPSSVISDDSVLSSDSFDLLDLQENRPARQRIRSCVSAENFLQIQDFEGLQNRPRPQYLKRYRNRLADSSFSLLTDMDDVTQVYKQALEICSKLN
The conditions noted are these: at 1 µM.

Test [9] concerns the target T4, NUAK family SNF1-like kinase 1 (Homo sapiens). The conditions noted are these: at 10 µM.
The target in test [10] is Platelet-derived growth factor receptor alpha (Homo sapiens) (UniProt P16234). The conditions noted are these: at 10 µM.
The target of test [11] is Platelet-derived growth factor receptor beta (Homo sapiens) (UniProt P09619). The conditions noted are these: at 10 µM.
Test [12] has as its target T5, 3-phosphoinositide-dependent protein kinase 1 (Homo sapiens) (UniProt O15530).
T5 sequence (whole entry): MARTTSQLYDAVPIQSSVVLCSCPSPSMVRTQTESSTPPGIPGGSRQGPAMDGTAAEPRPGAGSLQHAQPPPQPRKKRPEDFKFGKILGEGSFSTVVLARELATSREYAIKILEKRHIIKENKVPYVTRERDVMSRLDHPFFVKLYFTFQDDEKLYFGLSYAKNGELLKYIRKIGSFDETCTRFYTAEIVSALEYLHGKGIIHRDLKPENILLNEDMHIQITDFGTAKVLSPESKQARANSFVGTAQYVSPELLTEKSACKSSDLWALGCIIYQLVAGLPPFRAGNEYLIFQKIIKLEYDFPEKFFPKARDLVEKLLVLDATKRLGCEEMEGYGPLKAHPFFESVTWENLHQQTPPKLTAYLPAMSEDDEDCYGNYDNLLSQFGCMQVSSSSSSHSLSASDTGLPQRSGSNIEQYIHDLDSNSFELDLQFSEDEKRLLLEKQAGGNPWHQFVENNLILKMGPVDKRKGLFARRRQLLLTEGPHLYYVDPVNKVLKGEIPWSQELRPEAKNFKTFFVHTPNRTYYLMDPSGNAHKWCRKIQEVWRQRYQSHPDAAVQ
The conditions noted are these: at 1 µM.

Test [13] has as its target T5, 3-phosphoinositide-dependent protein kinase 1 (Homo sapiens). The conditions noted are these: at 10 µM.
The target in test [14] is cAMP-dependent protein kinase catalytic subunit alpha (Homo sapiens) (UniProt P17612). The conditions noted are these: at 10 µM.
In test [15] the target is RAC-gamma serine/threonine-protein kinase (Homo sapiens) (UniProt Q9Y243). The conditions noted are these: at 1 µM.
The target is the same in test [16]. The conditions noted are these: at 10 µM.
The target of test [17] is Platelet-derived growth factor receptor alpha (Homo sapiens) (UniProt P16234). The conditions noted are these: at 1 µM.
The target of test [18] is cAMP-dependent protein kinase catalytic subunit alpha (Homo sapiens) (UniProt P17612). The conditions noted are these: at 1 µM.
For test [19], the target named is T6, Mitogen-activated protein kinase kinase kinase 5 (Homo sapiens) (UniProt Q99683).
T6 sequence (whole entry): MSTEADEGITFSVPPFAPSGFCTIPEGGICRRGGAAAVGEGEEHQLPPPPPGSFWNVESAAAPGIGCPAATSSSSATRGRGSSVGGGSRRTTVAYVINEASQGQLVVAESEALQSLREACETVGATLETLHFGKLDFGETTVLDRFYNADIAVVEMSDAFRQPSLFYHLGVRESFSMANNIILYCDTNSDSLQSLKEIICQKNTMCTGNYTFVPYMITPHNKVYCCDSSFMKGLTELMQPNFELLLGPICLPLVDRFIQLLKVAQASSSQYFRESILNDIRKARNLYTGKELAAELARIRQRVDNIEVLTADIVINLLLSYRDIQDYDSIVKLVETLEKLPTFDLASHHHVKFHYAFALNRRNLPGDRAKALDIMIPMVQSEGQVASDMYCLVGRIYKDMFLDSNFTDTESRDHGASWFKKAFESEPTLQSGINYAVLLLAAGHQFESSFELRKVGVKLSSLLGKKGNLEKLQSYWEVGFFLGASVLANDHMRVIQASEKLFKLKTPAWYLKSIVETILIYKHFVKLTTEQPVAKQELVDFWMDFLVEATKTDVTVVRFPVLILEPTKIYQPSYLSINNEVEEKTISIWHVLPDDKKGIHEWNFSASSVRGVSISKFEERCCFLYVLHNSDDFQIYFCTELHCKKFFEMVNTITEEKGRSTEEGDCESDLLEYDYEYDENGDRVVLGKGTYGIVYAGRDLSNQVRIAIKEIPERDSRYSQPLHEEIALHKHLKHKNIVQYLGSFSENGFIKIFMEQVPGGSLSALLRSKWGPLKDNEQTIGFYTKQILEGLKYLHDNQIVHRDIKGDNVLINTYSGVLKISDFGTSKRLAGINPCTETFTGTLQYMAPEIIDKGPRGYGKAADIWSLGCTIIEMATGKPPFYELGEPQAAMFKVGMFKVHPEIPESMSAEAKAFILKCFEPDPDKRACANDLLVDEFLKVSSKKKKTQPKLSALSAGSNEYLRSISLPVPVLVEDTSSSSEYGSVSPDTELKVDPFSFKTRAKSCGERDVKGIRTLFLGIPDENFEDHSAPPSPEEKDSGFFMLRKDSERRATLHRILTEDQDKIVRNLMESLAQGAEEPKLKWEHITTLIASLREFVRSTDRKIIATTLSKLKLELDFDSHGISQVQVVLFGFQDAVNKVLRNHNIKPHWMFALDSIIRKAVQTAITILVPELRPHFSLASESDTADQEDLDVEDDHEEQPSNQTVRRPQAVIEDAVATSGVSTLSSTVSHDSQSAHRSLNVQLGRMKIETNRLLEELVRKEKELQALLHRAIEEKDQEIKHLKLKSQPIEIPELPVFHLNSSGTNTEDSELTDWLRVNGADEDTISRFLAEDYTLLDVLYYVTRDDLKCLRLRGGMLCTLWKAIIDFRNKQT
The conditions noted are these: at 1 µM.

The target of test [20] is Platelet-derived growth factor receptor beta (Homo sapiens) (UniProt P09619). The conditions noted are these: at 1 µM.

Chain of RAC-gamma serine/threonine-protein kinase (Homo sapiens) (Q9Y243 whole entry): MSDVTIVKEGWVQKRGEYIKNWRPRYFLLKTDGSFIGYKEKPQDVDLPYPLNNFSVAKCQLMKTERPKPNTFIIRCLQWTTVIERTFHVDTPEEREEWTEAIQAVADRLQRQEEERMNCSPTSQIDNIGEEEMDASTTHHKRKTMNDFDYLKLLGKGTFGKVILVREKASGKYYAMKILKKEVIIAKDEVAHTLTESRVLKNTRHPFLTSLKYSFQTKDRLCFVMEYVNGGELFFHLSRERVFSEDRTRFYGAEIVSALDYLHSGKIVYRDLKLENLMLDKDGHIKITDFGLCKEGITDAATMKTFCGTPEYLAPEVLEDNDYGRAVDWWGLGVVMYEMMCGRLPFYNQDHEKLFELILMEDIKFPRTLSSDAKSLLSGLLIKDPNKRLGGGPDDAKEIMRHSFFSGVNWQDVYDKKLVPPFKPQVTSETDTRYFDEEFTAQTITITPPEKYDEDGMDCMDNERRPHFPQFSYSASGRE
T2 sequence (P54619 whole entry): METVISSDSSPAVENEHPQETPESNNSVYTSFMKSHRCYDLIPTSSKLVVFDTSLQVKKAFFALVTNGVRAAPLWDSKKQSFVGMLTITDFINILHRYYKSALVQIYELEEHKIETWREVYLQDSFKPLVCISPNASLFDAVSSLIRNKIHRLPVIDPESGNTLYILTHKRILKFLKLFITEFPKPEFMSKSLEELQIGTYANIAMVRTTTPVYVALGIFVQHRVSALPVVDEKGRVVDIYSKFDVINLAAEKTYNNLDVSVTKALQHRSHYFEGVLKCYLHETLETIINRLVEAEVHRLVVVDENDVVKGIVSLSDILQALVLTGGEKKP
T2 sequence (Q13131 whole entry partner): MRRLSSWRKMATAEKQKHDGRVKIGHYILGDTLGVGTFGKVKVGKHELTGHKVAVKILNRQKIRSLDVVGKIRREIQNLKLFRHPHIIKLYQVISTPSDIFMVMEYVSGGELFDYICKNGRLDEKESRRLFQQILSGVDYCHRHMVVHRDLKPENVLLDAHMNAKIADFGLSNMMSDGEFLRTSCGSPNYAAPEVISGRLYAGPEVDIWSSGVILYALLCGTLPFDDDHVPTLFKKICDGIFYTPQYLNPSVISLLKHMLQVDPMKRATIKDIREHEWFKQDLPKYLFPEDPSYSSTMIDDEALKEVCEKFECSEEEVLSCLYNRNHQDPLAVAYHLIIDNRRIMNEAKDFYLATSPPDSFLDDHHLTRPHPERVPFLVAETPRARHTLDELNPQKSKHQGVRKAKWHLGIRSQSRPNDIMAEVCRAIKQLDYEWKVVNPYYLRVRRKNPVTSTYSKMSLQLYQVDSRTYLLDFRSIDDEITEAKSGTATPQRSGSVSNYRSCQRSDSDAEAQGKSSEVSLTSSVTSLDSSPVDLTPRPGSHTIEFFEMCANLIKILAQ
T2 sequence (Q9Y478 2-270 partner limits assumed): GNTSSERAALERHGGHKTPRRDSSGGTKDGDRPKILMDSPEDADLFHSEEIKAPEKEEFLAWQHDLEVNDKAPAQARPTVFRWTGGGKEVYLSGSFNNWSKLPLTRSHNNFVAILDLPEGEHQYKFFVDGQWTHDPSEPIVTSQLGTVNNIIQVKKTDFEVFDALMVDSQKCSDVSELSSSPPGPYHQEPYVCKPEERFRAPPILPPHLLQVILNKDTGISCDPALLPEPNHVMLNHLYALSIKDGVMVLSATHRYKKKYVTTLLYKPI
Chain of Platelet-derived growth factor receptor beta (Homo sapiens) (P09619 whole entry): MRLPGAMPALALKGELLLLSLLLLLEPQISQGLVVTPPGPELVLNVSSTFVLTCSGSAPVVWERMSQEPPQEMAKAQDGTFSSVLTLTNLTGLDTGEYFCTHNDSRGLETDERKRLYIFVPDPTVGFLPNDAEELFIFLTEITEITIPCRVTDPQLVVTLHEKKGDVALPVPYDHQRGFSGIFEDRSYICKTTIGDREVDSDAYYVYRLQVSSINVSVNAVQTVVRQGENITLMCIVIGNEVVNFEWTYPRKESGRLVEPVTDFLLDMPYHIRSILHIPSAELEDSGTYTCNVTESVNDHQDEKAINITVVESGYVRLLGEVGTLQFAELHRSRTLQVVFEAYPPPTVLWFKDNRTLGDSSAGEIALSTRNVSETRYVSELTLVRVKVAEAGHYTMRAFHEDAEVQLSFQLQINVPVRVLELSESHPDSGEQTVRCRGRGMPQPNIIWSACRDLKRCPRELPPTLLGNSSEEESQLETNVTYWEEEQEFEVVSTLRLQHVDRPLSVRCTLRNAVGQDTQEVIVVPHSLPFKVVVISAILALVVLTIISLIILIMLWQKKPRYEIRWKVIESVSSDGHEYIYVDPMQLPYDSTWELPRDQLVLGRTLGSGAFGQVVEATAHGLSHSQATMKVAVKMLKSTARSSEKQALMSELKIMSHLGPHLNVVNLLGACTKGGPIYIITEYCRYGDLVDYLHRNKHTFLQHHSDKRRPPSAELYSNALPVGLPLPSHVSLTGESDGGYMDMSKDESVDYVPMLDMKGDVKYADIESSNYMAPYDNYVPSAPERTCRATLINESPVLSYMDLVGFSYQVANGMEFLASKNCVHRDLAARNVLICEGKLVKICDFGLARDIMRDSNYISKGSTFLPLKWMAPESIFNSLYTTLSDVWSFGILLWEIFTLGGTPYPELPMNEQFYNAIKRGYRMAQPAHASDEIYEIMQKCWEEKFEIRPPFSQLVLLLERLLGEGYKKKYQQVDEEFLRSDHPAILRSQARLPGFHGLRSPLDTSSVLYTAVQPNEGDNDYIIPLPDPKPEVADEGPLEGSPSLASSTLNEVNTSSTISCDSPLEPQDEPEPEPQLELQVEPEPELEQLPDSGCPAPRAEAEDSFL
Chain of ALK tyrosine kinase receptor (Homo sapiens) (Q9UM73 19-1620 limits assumed): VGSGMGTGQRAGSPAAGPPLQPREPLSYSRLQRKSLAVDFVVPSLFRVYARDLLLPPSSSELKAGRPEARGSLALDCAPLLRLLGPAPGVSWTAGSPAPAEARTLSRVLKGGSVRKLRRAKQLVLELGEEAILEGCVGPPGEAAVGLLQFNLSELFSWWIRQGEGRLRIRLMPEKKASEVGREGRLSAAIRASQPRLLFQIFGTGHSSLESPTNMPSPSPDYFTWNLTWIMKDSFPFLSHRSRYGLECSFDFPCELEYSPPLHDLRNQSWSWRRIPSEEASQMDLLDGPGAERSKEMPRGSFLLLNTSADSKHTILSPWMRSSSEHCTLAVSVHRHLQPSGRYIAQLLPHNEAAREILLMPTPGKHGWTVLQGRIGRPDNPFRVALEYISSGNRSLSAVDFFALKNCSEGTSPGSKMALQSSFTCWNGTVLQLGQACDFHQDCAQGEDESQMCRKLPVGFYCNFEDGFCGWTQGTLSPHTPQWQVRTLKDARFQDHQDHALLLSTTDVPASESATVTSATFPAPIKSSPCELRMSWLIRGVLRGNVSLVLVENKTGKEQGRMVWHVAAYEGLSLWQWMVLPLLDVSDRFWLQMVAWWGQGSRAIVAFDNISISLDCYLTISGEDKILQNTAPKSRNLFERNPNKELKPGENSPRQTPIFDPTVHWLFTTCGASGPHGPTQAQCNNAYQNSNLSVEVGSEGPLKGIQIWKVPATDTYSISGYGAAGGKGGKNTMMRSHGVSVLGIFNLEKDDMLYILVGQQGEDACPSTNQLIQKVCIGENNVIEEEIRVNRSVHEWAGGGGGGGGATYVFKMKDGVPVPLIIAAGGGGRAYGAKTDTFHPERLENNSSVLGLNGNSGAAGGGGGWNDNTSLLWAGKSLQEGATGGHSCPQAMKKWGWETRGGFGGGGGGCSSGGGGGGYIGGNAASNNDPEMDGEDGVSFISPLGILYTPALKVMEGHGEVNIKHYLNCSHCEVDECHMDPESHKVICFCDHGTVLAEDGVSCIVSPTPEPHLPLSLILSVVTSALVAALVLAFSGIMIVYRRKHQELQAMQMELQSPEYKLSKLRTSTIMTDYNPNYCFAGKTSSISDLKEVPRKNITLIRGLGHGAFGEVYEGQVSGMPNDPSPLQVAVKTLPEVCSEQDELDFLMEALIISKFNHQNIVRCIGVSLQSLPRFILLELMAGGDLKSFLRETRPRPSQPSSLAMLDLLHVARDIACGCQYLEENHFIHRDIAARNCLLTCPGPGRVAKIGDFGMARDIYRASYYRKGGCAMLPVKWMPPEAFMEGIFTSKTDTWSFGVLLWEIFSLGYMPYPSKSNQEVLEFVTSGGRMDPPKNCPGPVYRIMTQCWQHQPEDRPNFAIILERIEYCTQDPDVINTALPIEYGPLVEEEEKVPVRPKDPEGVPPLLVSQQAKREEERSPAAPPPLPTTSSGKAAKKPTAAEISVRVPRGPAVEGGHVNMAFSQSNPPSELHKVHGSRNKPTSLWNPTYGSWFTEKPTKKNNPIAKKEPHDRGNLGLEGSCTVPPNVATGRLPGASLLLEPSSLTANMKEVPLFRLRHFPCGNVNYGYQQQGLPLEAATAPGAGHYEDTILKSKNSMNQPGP

As for `O=C1NC(=O)C(c2c[nH]c3ccccc23)=C1c1c[nH]c2ccccc12`, the residual activity was 44% in test [1]; 114% in test [2]; 75% in test [3]; 72% in test [4]; 15% in [5]; 66% in [6]. Besides, the residual activity is 10% in [7]; 83% in test [8]; 24% in test [9]; 77% in test [10]; 83% in [11]; 71% in test [12]. For the same molecule, the residual activity in test [13] came out at 18%; in test [14], 55%; in test [15], 100%; in test [16], 36%.

In the case of `COc1ccc2c(c1)c(C1=C(c3c[nH]c4ccccc34)C(=O)NC1=O)cn2CCCN(C)C`, the residual activity in [1] was 64%; in test [3] it was 47%; in test [4] it was 52%; in test [5] it was 11%; in test [6], 38%; in test [7], 5%. Moreover, the residual activity in test [8] is 37%; in [9], 10%; in test [17] it was 106%; in [10], 66%; in [11], 63%; in test [12], 62%. Also, the residual activity in test [13] was 14%; in [18], 37%; in test [14], 17%; in test [15], 30%; in [16], 9%.

`O=C1NC(=O)c2c1c1c3ccccc3[nH]c1n1cncc21`: the residual activity came to 48% in [1]; 97% in test [2]; 49% in test [4]; 34% in test [5]; 38% in test [6]; 29% in [7]. For the same molecule, the residual activity in test [8] turned out to be 15%; in test [9] it was 13%; in test [19], 99%; in test [17], 96%; in [10] it was 92%; in test [20], 88%. Further, the residual activity came to 92% in test [11]; 56% in test [12]; 39% in [13]; 82% in test [18]; 88% in test [14]; 84% in test [15]. The residual activity in [16] is 64%.

For `NC(=O)Nc1sc(-c2ccc(F)cc2)cc1C(N)=O`, the residual activity in test [1] came to 31%; in test [4], 69%; in [5] it was 27%; in test [6], 66%; in test [7] it was 25%; in test [17] it was 41%. For the same molecule, the residual activity in [10] stood at 20%; in test [20], 89%; in [11] it was 55%; in test [12], 57%; in test [13], 17%; in test [18], 92%. Besides, the residual activity in [14] turned out to be 82%; in test [15], 85%; in test [16], 55%.

Turning to `Nc1nccc(-c2c(-c3ccc(F)cc3)ncn2C2CCNCC2)n1`, the residual activity in test [3] amounted to 40%; in [7], 70%; in test [9], 77%; in [14] it was 64%.

For the molecule `COc1ccc(-c2cnc3c(-c4ccsc4)cnn3c2)cc1`, the residual activity in [2] was determined as 126%; in test [3], 88%; in [6] it was 88%; in test [7], 79%; in test [19], 82%; in test [17] it was 99%. In addition, the residual activity in [10] came out at 92%; in [18] it was 80%; in test [14], 82%.

Consider `c1ccc(-c2cnc(Nc3ccc(OCCN4CCCC4)cc3)s2)cc1`, for which the residual activity in [2] amounted to 131%; in test [3], 115%; in test [6], 81%; in test [7] it was 28%; in test [8], 74%; in test [9] it was 27%. Moreover, the residual activity in [17] was 7%; in test [10], 1%; in [20], 3%; in [11], 0%; in test [12], 113%; in test [13], 114%. For the same molecule, the residual activity in test [18] is 78%; in test [14], 133%.
